Molecules are shown by their SMILES. The whole screen tested about 320,000 compounds, of which about 1,300 (0.41%) were called active. About 3% were inconclusive and are not listed. How the calls were made is not given here. The list is a sample of the results. Potency and affinity values are given separately.

The assay in a line: growth inhibition of non-replicating M. tuberculosis (AID 488890).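 Further: plate controls were DMSO cells for no effect and high antibiotic wells for full effect.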 Conditions: Mycobacterium tuberculosis non-replicating, at 25 µM, stronger effect = higher value.
As for `Cc1ccc(NC(=O)CC(C)N2CCCC2)cc1` (stereo not drawn), the inhibition (usually the change of the read-out against control, counted positive when it falls) is -3.18%.

Regarding `NCC(O)COCCC12CC3CC(CC(C3)C1)C2` (stereo not drawn), the inhibition amounted to 8.67%.

As to `CC(NCC(O)COCc1ccc(Cl)cc1)c1ccccc1` (stereo not drawn), the inhibition was 78.5%.

As to `Cc1nnc(NC(=O)c2ccccc2NC(=O)c2ccccc2)s1`, the inhibition was 33.7%.

On to `O=C(Nc1nnc(C(F)(F)F)s1)c1cccnc1`, for which the inhibition was 27.8%.

Take `Cc1cc(-c2n[nH]c(=S)n2-c2ccccc2C)cs1`: the inhibition is -13.2%.

Turning to `COc1ccccc1NC(=O)COC(=O)/C=C/c1ccccc1[N+](=O)[O-]`, the inhibition was found to be 65.2%.

On to `COC(=O)COc1ccc(/C=C2/NC(=O)N(CC(=O)OC)C2=O)cc1`, for which the inhibition came out at 9.12%.

For the compound `CCN1C(=O)/C(=C/c2ccc(N3CCCC3)cc2)NC1=S`, the inhibition came to 52.1%.

As for `Cc1cc(C)n(-c2ccc(C(=O)Nc3cccc(S(=O)(=O)N4CCCC4)c3)cc2)n1`, the inhibition was -4.31%.

Consider `C=CCn1c(SCC(=O)Nc2cc(C)cc(C)c2)nnc1-c1cnccn1`, for which the inhibition is -3.18%.

Turning to `CC[n+]1c(/C=C/Nc2ccccc2)oc2ccc(OC)cc21`, the inhibition turned out to be 35.5%.

As to `CC[n+]1c(/C=C/Nc2ccccc2)oc2ccccc21`, the inhibition worked out at 67.7%.

Regarding `Cc1cc(=O)oc2c3c(cc(OCC(=O)NCc4cccnc4)c12)OC(C)(C)CC3`, the inhibition came out at 7.63%.

With `CC(=O)OCCc1c2ccccc2c(CCCN(C)C)c2ccccc12`, the inhibition was 41.4%.

For the compound `Cc1onc(-c2c(Cl)cccc2Cl)c1COC(=O)c1ccc(Cl)cc1`, the inhibition amounted to 16.1%.

For `Cc1onc(-c2c(Cl)cccc2Cl)c1C(=O)OCC(=O)c1ccccc1`, the inhibition came out at 15.6%.

As to `CC1CCc2cc(F)cc3c(=O)c(C(=O)O)cn1c23` (stereo not drawn), the inhibition turned out to be 35.4%.

With `COc1c(F)c(F)cc2c(=O)c(C(=O)O)cn(C3CC3)c12`, the inhibition is 4.5%.

Regarding `CCOC(=O)c1cn(C2CC2)c2c(F)c(F)c(F)cc2c1=O`, the inhibition was -13%.

Consider `Cc1c(-n2cc(C(=O)O)c(=O)c3cc(F)c(N4CCCC(O)C4)c(F)c32)c(=O)n(-c2ccccc2)n1C` (stereo not drawn), for which the inhibition turned out to be 0.14%.

Take `C=CCN(CC=C)C(=O)COC(=O)c1ccc(Sc2ncn[nH]2)c([N+](=O)[O-])c1`: the inhibition turned out to be 43.1%.

As to `Cc1ccc(-c2ccc(SCC(=O)N3CCc4ccccc43)nn2)cc1`, the inhibition was -0.83%.

In the case of `CC(=O)Nc1ccc(Nc2cc(C(C)C)nc3c(-c4ccccc4)c(C)nn23)cc1`, the inhibition was 5.77%.

On to `CCCc1cc(N2CCN(c3ccccn3)CC2)n2nc(C)c(-c3ccccc3)c2n1`, for which the inhibition worked out at 2.63%.

With `CC(=O)Nc1ccc(Nc2cc(C)nc3c(-c4ccc(Cl)cc4)c(C)nn23)cc1`, the inhibition amounted to 2.43%.

With `Cc1cc(NCCCn2ccnc2)n2nc(C)c(-c3ccc(Cl)cc3)c2n1`, the inhibition was -1.28%.

Regarding `Cc1nn2c(NCCCn3ccnc3)cc(C(C)C)nc2c1-c1ccccc1`, the inhibition worked out at 75.8%.

As for `CCCc1cc(N2CCCC2)n2nc(C)c(-c3ccccc3)c2n1`, the inhibition was 43.4%.

Consider `Cc1cc(NC2CCCC2)n2ncc(-c3ccccc3)c2n1`, for which the inhibition came out at 36.8%.

On to `Cc1cc(NCc2ccccc2)n2ncc(-c3ccccc3)c2n1`, for which the inhibition came out at 14.7%.

Regarding `Nc1cc(N2CCNCC2)c([N+](=O)[O-])cc1Cl`, the inhibition was 6.14%.

As to `Cc1ccc(CNC(=O)C2CCCN(C(=O)N(C)C)C2)cc1` (stereo not drawn), the inhibition was -2.88%.

Consider `C=CCN1C(=O)c2ccc(C(=O)OCC(=O)Nc3ccccc3OC)cc2C1=O`, for which the inhibition is -2.33%.

For `CC(=O)c1cc(CN2CCN(Cc3ccccc3)C(CCO)C2)cs1` (stereo not drawn), the inhibition came out at 1.86%.

Consider `Cc1cc(C(=O)N(C)CC(=O)Nc2ccc(Cl)c(C(F)(F)F)c2)no1`, for which the inhibition amounted to 6.97%.

`Cc1c(NC(=O)COC(=O)Cn2cc(C(F)(F)F)ccc2=O)cccc1[N+](=O)[O-]`: the inhibition is -1.08%.

As to `Cc1cc(C)n2nc(SCC(=O)N(Cc3ccccc3)C3CCS(=O)(=O)C3)nc2n1` (stereo not drawn), the inhibition is -1.73%.

With `Cc1cc(NCCC(C)C)n2nc(C)c(-c3ccccc3)c2n1`, the inhibition was 49.1%.

As to `Cc1cc(Nc2ccccc2)n2nc(C)c(-c3ccccc3)c2n1`, the inhibition was determined as 15.2%.

Consider `COc1ccc(C(=O)CC(=O)c2ccccc2O)cc1OC`, for which the inhibition stood at 22.7%.

Consider `Cc1ccc(O)c(C(=O)CC(=O)c2cccc(F)c2)c1`, for which the inhibition was -5.71%.

As for `O=C(CCc1ccccc1)NNC(=O)c1cc(Cl)ccc1O`, the inhibition was -5.64%.

For `O=C(CC(=O)c1ccccc1)Nc1ccc(Cl)cc1`, the inhibition came out at 51.8%.

As to `C/C(=N\NC(=O)CNc1cccc(Cl)c1C)C1CC1`, the inhibition was found to be 2.17%.

Consider `CC(=O)Nc1ccc(C(=O)N2CCN(S(=O)(=O)c3ccc4c(c3)OCCCO4)CC2)cc1`, for which the inhibition was -1.17%.

In the case of `Cc1sc(NC(=O)C2=COCCO2)nc1-c1ccc(Cl)cc1`, the inhibition came out at 3.57%.

For `c1ccc(CN2CCN(c3cnc4ccccc4n3)CC2)cc1`, the inhibition amounted to 3.95%.

As to `COc1cc(C(=O)NC(=S)NNC(=O)[C@H]2C[C@@H]2c2ccccc2)cc(OC)c1OC`, the inhibition worked out at 62.4%.

As for `COc1cc(OC)cc(C(=O)NC(=S)NNC(=O)[C@H]2C[C@@H]2c2ccccc2)c1`, the inhibition turned out to be 78.5%.

In the case of `CC(=O)NCCc1nc2cc(NS(=O)(=O)c3ccc(Cl)cc3)ccc2n1C`, the inhibition is -19.6%.

Consider `COCCCN(CC(=O)Nc1ccc(F)cc1)S(=O)(=O)c1cccs1`, for which the inhibition was determined as 5.35%.

Consider `NNC(=O)/C(=C/c1cccs1)NC(=O)c1ccccc1Cl`, for which the inhibition amounted to 1.61%.

For the compound `Nc1ccc(C(=O)Nc2ccc(OC(F)(F)C(F)F)c(NC(=O)c3ccc(N)cc3)c2)cc1`, the inhibition amounted to 20.7%.

With `CCN(CC)S(=O)(=O)c1ccc(NS(=O)(=O)c2ccc(OC)c([N+](=O)[O-])c2)cc1`, the inhibition is -6.27%.

As for `CCCCCCCC(=O)N1CCN(c2cc3c(cc2F)c(=O)c(C(=O)O)cn3CC)CC1`, the inhibition was 72.9%.

With `CCCCCCCCC(=O)N1CCN(c2cc3c(cc2F)c(=O)c(C(=O)O)cn3CC)CC1`, the inhibition came out at 62.8%.

Regarding `O=C(O)c1cn(C2CC2)c2cc(N3CCN(S(=O)(=O)c4ccc5c(c4)OCCO5)CC3)c(F)cc2c1=O`, the inhibition was 79.5%.

Turning to `CCOC(=O)c1cn(CC)c2cc(N3CCN(C)CC3)c(F)cc2c1=O`, the inhibition is -0.72%.

As to `CCCCCCCCCC(=O)N1CCN(c2cc3c(cc2F)c(=O)c(C(=O)O)cn3CC)CC1`, the inhibition was 6.5%.

`CCn1cc(C(=O)NN)c(=O)c2cc(F)c(N3CCN(C)CC3)cc21`: the inhibition is -3.82%.

Take `CCc1ccc(/C=N/NC(=O)Cc2ccc(OC)c(OC)c2)s1`: the inhibition was 9.54%.

Regarding `COC(=O)C1=C2SC(C)C(=O)N2C(N)=C(C#N)C1c1ccc(OC)c(OC)c1` (stereo not drawn), the inhibition stood at 5.18%.

As to `CC(=O)c1ccc(NC(=O)CCC(=O)OCC(F)(F)C(F)F)cc1`, the inhibition is -4.72%.

As for `CC(=O)Nc1ccccc1OCc1cnc(Cl)s1`, the inhibition came out at 21%.

For the compound `Cc1cc(S(=O)(=O)Nc2cc(C)c(O)c(C)c2)c(C)s1`, the inhibition was 13%.

With `COc1ccc(-c2cc(NCCc3ccncc3)n3ncnc3n2)cc1`, the inhibition stood at 24.4%.

Consider `COc1ccc(-c2cc(NCc3ccccn3)n3ncnc3n2)cc1`, for which the inhibition was 55.9%.

On to `C[C@H](CO)N1C[C@H](C)[C@@H](CN(C)S(=O)(=O)c2ccccc2)Oc2ccc(NC(=O)C3CC3)cc2C1=O`, for which the inhibition is 6.81%.

For `Cc1cc(Br)ccc1SCC(=O)OCC(=O)NC1CCCC1`, the inhibition is 35.6%.

For the compound `COc1ccc(NC(=O)c2cc([N+](=O)[O-])ccc2N2CCCC2)cc1`, the inhibition is -2.99%.

Take `O=C(Nc1ccc(NC(=O)c2cccc([N+](=O)[O-])c2)cc1)c1cccc([N+](=O)[O-])c1`: the inhibition is -7.47%.

In the case of `O=C(Nc1ccc([N+](=O)[O-])cc1)c1cncc(Br)c1`, the inhibition came to 13.8%.

As to `Cc1csc(NC(=O)c2ccc(C(=O)Nc3nc(C)cs3)cc2)n1`, the inhibition was -7.26%.

As for `Cc1csc(NC(=O)c2ccc(C)c([N+](=O)[O-])c2)n1`, the inhibition came out at 5.36%.

Turning to `O=C(Nc1ccc(N2CCCCC2)cc1)c1cc([N+](=O)[O-])cc([N+](=O)[O-])c1`, the inhibition stood at 14.1%.

In the case of `COc1ccc(NC(=O)c2cc([N+](=O)[O-])ccc2N2CCCCC2)cc1`, the inhibition is -7.4%.

With `CC(=O)Nc1ccc(C(=O)NNC(=O)c2cc([N+](=O)[O-])cc([N+](=O)[O-])c2)cc1`, the inhibition came out at 16.3%.

Take `CC1=C(C(=O)c2ccccc2)C(c2ccc(N3CCOCC3)cc2)NC(=O)N1` (stereo not drawn): the inhibition came out at 13.5%.

Regarding `COc1ccc(OC)c(S(=O)(=O)N2CCCC(C(=O)N3CCOCC3)C2)c1` (stereo not drawn), the inhibition is -3.68%.

Take `CN1CCN(C(=S)NC(=O)/C=C/c2ccccc2Cl)CC1`: the inhibition was -10.3%.

In the case of `Cc1nc(C(=O)NCC(=O)c2ccc(Cl)cc2)c(C(F)(F)F)o1`, the inhibition stood at 75%.

Take `O=C(CCNC(=O)Cn1ccc2ccccc2c1=O)NCc1ccc(F)cc1Cl`: the inhibition was -3.09%.

With `NC(=O)CCC(NS(=O)(=O)c1ccc(Cl)cc1)C(=O)NCc1ccc(Cl)cc1` (stereo not drawn), the inhibition came to 0.33%.

As to `Cc1cccc(-n2c(-c3ccc(Br)o3)n[nH]c2=S)c1`, the inhibition was -15%.

With `COc1cc(CNC2CCCC2)cc(Cl)c1OCc1ccccc1F`, the inhibition came to 78.7%.

In the case of `CCCCNCc1cc(Br)c(OCC(=O)NCc2ccccc2)c(OC)c1`, the inhibition is 68.2%.

For `COc1cc(CNC2CCCC2)cc(Br)c1OCC(=O)Nc1ccccc1C`, the inhibition was found to be 45.5%.

`CCOc1cc(CNCCc2ccc(S(N)(=O)=O)cc2)cc(Cl)c1OCc1ccccc1`: the inhibition was 73%.

As for `COc1cc(CNC2CCCCCCC2)cc(Cl)c1OC`, the inhibition is 9.81%.

For `COc1cc(CNCc2ccccc2)cc(Cl)c1OC`, the inhibition was -13.6%.

Consider `OCCNCc1ccc(OCc2ccc(Cl)cc2Cl)cc1`, for which the inhibition came to 61.3%.

Take `CCOc1cccc(CNCCO)c1OCc1ccc(Cl)cc1Cl`: the inhibition came out at 42.6%.

With `COc1ccc(-c2n[nH]c(=S)n2-c2ccc(C)cc2C)cc1`, the inhibition is -17.9%.

With `Cc1ccc(S(=O)(=O)CCc2nnc(N)s2)cc1C`, the inhibition is 4.5%.

For `Cc1oc(-c2ccccc2F)nc1CSCC(=O)NC1CC1`, the inhibition is -0.31%.

As for `Cc1c(CC(=O)O)c(=O)oc2c(C)c(OCc3ccccc3)ccc12`, the inhibition was -3.08%.

Consider `CCN(CC(=O)Nc1cccc(C(C)=O)c1)S(=O)(=O)c1ccccc1`, for which the inhibition is -4.85%.

Consider `O=C(c1cccnc1)N1CCN(S(=O)(=O)c2ccc3ccccc3c2)CC1`, for which the inhibition was found to be 9.44%.

Take `CC(NC(=O)CN1C(=O)NC2(CCCC2)C1=O)c1ccc2ccccc2c1` (stereo not drawn): the inhibition worked out at 9.54%.

Turning to `CCN1CCC(NCCc2ccc(F)cc2)CC1`, the inhibition was -11.9%.

In the case of `CN(C(=O)c1ccc2c(Cl)c3c(nc2c1)CCC3)c1ccccc1`, the inhibition amounted to 32.3%.

With `Cc1ccc(N(CC(=O)Nc2c(C)n(C)n(-c3ccccc3)c2=O)S(C)(=O)=O)c(C)c1`, the inhibition is -0.1%.

As to `O=P(O)(O)COc1ccccc1P(=O)(c1ccccc1)c1ccccc1`, the inhibition is -12.2%.

For the compound `Cc1noc(C)c1COC(=O)COc1cccc2c1OC(C)(C)C2`, the inhibition was found to be 39.2%.

As for `Cc1noc(C)c1COC(=O)COc1ccc(C#N)cc1`, the inhibition worked out at 38.3%.

On to `O=C(Nc1ccc(N2CCN(C(=O)c3ccco3)CC2)cc1)c1cccs1`, for which the inhibition was determined as 38.8%.

On to `O=C(Nc1ccc(N2CCN(C(=O)c3cccs3)CC2)c(Cl)c1)c1ccco1`, for which the inhibition amounted to 9.48%.

Source of the values: PubChem BioAssay AID488890 (Southern Research Specialized Biocontainment Screening …, 2010).
